Results on seven molecules are retold here after PubChem BioAssay (Tox21).

Inconclusive results are not listed. Some structures have more than one record in an assay (separate samples or runs), and their calls can disagree. Active and inactive are the calls of the source. Unless noted, the call rests on the fitted dose curve; in most records, active means well fitted curve in the direction sought with a large enough effect in the repeat runs; inconclusive means weak or mixed curves; inactive means no such curve, though single readings can be large; an effect the other way counts as inactive or inconclusive.

Experiment [1] is described as follows: qHTS assay to identify small molecule antagonists of the thyroid receptor (TR) signaling pathway - cell viability counter screen (AID 743064). Further: nearly all actives have a fitted effect of over 50% in size. The gist of the method: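 CellTiter-Fluor readout, 30 min at 37 °C/5% CO2, following 23.5 h incubation of GH3.TRE-Luc cells with test compound and 1 nM T3 (final).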
Background: qHTS replaces the single test concentration by a dilution series.

Experiment [2] can be described thus: qHTS assay to identify small molecule antagonists of the thyroid receptor (TR) signaling pathway (AID 743065). Further: series mostly up to about 70 µM; nearly all actives have a fitted effect of over 55% in size. The essentials:
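GH3.TRE-Luc rat pituitary cells carrying two TR response elements driving luciferase were plated for 4 h, given compound plus 1 nM T3 (final), and incubated 23.5 h at 37 C. ONE-Glo luminescence measured reporter inhibition; CellTiter-Fluor fluorescence tracked cytotoxicity.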

In experiment [3] the test system is thyroid hormone receptor (rat, GH3 cells). Briefly: qHTS assay to identify small molecule agonists of the thyroid receptor (TR) signaling pathway (AID 743066; calls by dose curve).
Experiment [4] has as its target Estrogen receptor (Homo sapiens) (UniProt P03372). Put plainly: qHTS assay to identify small molecule antagonists of the estrogen receptor alpha (ER-alpha) signaling pathway (AID 743069; active means well fitted curve in the direction sought with a large enough effect in the signal ratio in the repeat runs, not every such curve was filed as active; the % refers to the signal ratio). The essentials:
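Estradiol-stimulated ER-alpha-UAS-bla HEK293 cells, 18 hr compound exposure at 37C. LiveBLAzer B/G substrate, 2 hr RT, fluorescence read.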

A short description of experiment [5]: qHTS assay to identify small molecule antagonists of the estrogen receptor alpha (ER-alpha) signaling pathway - cell viability counter screen (AID 743074; calls by dose curve;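 further: HEK293 cells carrying ER-alpha-UAS-bla reporter stimulated with 17beta-estradiol; nearly all actives have a fitted effect of over 45% in size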).
For experiment [6], the target named is Estrogen receptor (Homo sapiens) (UniProt P03372). Briefly: qHTS assay to identify small molecule agonists of the estrogen receptor alpha (ER-alpha) signaling pathway (AID 743075; calls by dose curve;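 further: HEK293 GripTite cells with ER-alpha and UAS-driven beta-lactamase reporter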).
Estrogen receptor (Homo sapiens), sequence (P03372 whole entry, looked up): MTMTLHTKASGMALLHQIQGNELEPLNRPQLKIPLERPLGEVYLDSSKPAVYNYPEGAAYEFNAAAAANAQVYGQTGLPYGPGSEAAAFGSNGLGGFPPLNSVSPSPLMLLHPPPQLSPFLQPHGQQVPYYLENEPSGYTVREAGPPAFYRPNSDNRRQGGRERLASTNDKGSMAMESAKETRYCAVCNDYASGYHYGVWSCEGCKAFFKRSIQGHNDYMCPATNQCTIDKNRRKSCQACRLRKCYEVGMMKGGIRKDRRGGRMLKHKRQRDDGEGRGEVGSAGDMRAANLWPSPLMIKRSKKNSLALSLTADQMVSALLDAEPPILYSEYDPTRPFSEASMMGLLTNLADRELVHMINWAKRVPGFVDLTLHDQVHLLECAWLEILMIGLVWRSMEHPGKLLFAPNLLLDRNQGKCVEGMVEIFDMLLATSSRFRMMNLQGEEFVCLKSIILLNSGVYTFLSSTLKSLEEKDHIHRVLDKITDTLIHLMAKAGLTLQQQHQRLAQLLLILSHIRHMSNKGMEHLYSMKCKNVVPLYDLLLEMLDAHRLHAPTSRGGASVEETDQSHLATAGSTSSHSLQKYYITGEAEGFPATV
For experiment [7] the target is unchanged. Put plainly: qHTS assay to identify small molecule agonists of the estrogen receptor alpha (ER-alpha) signaling pathway using the BG1 cell line (AID 743079). Further: nearly all actives have a fitted effect of over 20% in size.
The nature of experiment [8]: qHTS assay to identify small molecule antagonists of the estrogen receptor alpha (ER-alpha) signaling pathway using the BG1 cell line (AID 743080; calls by dose curve;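 further: BG1 cells stimulated with 17beta-estradiol alongside compound; series mostly up to about 70 µM; nearly all actives have a fitted effect of over 25% in size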). The gist of the method: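 Seeding, 24 h rest, compound transfer from DMSO, 17beta-estradiol addition, 21.5 h incubation, CellTiter-Fluor (30 min, 37 C), then ONE-Glo (30 min, room temperature): this sequence was run on BG1-Luc-4E2 reporter cells.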

The nature of experiment [9]: qHTS assay to identify small molecule antagonists of the estrogen receptor alpha (ER-alpha) signaling pathway using the BG1 cell line - cell viability counter screen (AID 743081).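 Further: compound given together with 17beta-estradiol as the ER stimulus; series mostly up to about 70 µM; nearly all actives have a fitted effect of over 45% in size.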
A further experiment has as its target Aromatase (Homo sapiens) (UniProt P11511). Put plainly: qHTS assay to identify aromatase inhibitors (AID 743083). Further: series mostly up to about 70 µM; nearly all actives have a fitted effect of over 55% in size.
A short description of experiment [10]: qHTS assay to identify aromatase inhibitors - cell viability counter screen (AID 743084).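 Further: cells stimulated with testosterone during compound exposure; nearly all actives have a fitted effect of over 55% in size.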
Experiment [11] concerns the target Aryl hydrocarbon receptor (Homo sapiens) (UniProt P35869). Put plainly: qHTS assay to identify small molecule that activate the aryl hydrocarbon receptor (AhR) signaling pathway (AID 743085). Further: nearly all actives have a fitted effect of over 15% in size. Further: potency means the concentration at half of the fitted maximal effect.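 On activation: HG2L7.5c1 human HepG2 liver cells with stably integrated DRE-driven firefly reporter; series mostly up to about 70 µM.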 The gist of the method: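 Stably transfected human liver carcinoma cells (HG2L7.5c1; 20 DRE-firefly luciferase) were incubated 5 h, dosed, and kept 24 h at 37C. Agonism was scored from increased luciferase luminescence.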

Experiment [12] is described as follows: qHTS assay to identify small molecule that activate the aryl hydrocarbon receptor (AhR) signaling pathway - cell viability counter screen (AID 743086).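 Further: HepG2 liver cells carrying the AhR DRE luciferase reporter; series mostly up to about 70 µM; nearly all actives have a fitted effect of over 45% in size.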 The gist of the method:
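HepG2-AhR-luc (HG2L7.5c1) cells, 4000/well, were preincubated 5 h at 37C, exposed to compound in qHTS format for 24 hr at 37C, then given CellTiter-Fluor for 30 min; viability was read as fluorescence in the reporter wells.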

In experiment [13] the target is Peroxisome proliferator-activated receptor gamma (Homo sapiens) (UniProt P37231). Put plainly: qHTS assay to identify small molecule agonists of the peroxisome proliferator-activated receptor gamma (PPARg) signaling pathway (AID 743094; active means well fitted activation curve with a large enough effect in the signal ratio in the repeat runs, not every such curve was filed as active; the % refers to the signal ratio). The essentials: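 Quantitative HTS agonist mode: stable HEK293H line with UAS-beta-lactamase reporter under PPARg control, 17 h compound exposure at 37C, fluorescence after 1 h FRET substrate loading at room temperature.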
Peroxisome proliferator-activated receptor gamma (Homo sapiens), sequence (P37231 whole entry, looked up): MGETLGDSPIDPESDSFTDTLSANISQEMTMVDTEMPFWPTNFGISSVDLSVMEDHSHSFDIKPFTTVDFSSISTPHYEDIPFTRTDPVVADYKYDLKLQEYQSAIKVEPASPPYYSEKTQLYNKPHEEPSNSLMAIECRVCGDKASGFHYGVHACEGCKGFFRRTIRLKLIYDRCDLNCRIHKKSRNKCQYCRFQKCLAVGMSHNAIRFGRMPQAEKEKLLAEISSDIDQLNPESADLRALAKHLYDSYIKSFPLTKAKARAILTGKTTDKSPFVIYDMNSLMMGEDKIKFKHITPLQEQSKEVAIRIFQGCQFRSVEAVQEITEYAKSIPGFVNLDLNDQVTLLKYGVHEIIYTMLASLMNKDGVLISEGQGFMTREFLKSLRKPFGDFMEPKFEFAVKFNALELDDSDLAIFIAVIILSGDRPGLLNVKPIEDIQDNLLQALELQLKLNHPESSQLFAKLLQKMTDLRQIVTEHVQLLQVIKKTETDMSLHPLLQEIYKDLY

For experiment [14] the target is unchanged. Put plainly: qHTS assay to identify small molecule antagonists of the peroxisome proliferator-activated receptor gamma (PPARg) signaling pathway (AID 743191; calls by dose curve; further: series mostly up to about 63 µM; nearly all actives have a fitted effect of over 30% in size). The essentials: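 GeneBLAzer PPARg UAS-bla HEK293H cells carrying a UAS-driven beta-lactamase reporter were plated at 3000 cells/well, preincubated 5 h at 37C, then given compound for 17 h at 37C; LiveBLAzer B/G FRET substrate was read after 1 h at room temperature.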

A short description of experiment [15]: qHTS assay for small molecule agonists of the antioxidant response element (ARE) signaling pathway - cell viability counter screen (AID 743203; calls by dose curve; further: nearly all actives have a fitted effect of over 55% in size). The gist of the method:
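Seeded at 2,000 cells/well, ARE-bla HepG2 cells were incubated 5 hrs before compound addition. After 16 hrs of treatment at 37C with 5% CO2, CellTiter-Glo reagent was added and luminescence read 30 min later.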

The nature of experiment [16]: qHTS assay for small molecule activators of the heat shock response signaling pathway - cell viability counter screen (AID 743209). Further: nearly all actives have a fitted effect of over 50% in size. The essentials:
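First, HSE-bla HeLa cells were seeded at 1500 cells/well and kept overnight at 37 C. Next, compounds were pinned in and incubated 5 h. After the FRET substrate step, CellTiter-Glo was added and luminescence read 30 min later.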

Experiment [17] can be described thus: qHTS assay for small molecule activators of the heat shock response signaling pathway (AID 743210; active means well fitted activation curve with a large enough effect in the signal ratio in the repeat runs, with a control signal flat, not every such curve was filed as active; the % refers to the signal ratio;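 further: HeLa cells with beta-lactamase reporter driven by heat shock elements; series mostly up to about 63 µM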). The gist of the method: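 Reporter gene assay: HeLa cells stably bearing an HSE-bla construct, compound treatment 5 h at 37 C, LiveBLAzer substrate 2.5 h at RT, fluorescence intensity.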
The nature of experiment [18]: qHTS assay for small molecule agonists of the antioxidant response element (ARE) signaling pathway (AID 743202; active means well fitted activation curve with a large enough effect in the signal ratio in the repeat runs, not every such curve was filed as active; the % refers to the signal ratio). The gist of the method: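 Compounds delivered in DMSO to ARE-bla HepG2 cells (2,000 cells/well, pre-incubated 5 h) and left 16 h at 37 C. LiveBLAzer B/G FRET substrate then added for 2 h at RT before fluorescence reading.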
Experiment [19] is described as follows: qHTS assay to identify small molecule antagonists of the peroxisome proliferator-activated receptor gamma (PPARg) signaling pathway - cell viability counter screen (AID 743194). Further: nearly all actives have a fitted effect of over 55% in size. The gist of the method: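 PPARg-UAS-bla HEK293H cells were plated, rested 5 h at 37 C, then treated with compounds plus rosiglitazone (50 nM final) for 17 h at 37 C; viability was then read by CellTiter-Glo luminescence after 30 min at room temperature.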

Aryl hydrocarbon receptor (Homo sapiens), sequence (P35869 whole entry, looked up): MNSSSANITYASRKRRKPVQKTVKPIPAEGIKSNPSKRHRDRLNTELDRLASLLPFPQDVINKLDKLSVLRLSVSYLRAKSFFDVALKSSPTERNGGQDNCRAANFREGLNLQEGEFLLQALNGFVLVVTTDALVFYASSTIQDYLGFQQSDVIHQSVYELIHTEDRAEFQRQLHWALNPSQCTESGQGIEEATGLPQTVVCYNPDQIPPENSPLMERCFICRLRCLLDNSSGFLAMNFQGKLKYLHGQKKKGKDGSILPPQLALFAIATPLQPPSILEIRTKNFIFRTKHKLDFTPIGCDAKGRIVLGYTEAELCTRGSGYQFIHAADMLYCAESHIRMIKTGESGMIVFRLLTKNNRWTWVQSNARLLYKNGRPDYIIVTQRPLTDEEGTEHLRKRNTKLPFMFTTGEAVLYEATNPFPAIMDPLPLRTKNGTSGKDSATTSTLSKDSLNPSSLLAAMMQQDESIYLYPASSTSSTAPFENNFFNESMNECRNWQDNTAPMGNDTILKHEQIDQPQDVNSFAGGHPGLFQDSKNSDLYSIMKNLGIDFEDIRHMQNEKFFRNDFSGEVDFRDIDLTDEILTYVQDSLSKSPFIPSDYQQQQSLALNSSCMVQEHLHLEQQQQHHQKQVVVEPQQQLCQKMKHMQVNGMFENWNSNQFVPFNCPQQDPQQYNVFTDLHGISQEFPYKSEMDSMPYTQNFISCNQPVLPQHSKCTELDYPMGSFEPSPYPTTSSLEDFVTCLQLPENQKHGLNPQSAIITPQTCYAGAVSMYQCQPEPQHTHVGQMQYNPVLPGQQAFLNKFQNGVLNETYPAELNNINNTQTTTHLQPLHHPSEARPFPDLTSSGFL
Aromatase (Homo sapiens), sequence (P11511 whole entry, looked up): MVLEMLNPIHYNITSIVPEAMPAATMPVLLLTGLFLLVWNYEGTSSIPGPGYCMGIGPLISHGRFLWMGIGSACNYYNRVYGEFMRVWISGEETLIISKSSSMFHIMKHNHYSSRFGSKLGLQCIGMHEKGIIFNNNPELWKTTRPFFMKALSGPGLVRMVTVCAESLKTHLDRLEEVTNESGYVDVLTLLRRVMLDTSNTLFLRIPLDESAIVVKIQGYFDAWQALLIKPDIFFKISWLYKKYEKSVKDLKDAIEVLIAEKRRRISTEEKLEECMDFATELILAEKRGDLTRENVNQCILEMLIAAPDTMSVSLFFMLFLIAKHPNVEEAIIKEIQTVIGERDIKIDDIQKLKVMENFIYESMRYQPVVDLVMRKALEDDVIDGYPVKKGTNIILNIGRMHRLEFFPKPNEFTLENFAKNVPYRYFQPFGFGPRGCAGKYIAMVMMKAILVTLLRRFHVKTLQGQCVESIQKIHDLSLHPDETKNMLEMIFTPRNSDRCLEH

Take `Cc1cc(C(C)(C)C)c(O)c(C)c1CC1=NCCN1`: the Potency entry (in [1]; in experiment [2]; in [7]; in experiment [8]; in the experiment with Aromatase (Homo sapiens); in experiment [10]) was “inactive” in each case. Besides, the Potency entry in [11], in [12] and in experiment [14] was “inactive” each time. Besides, the molecule was called inactive in experiment [3], in experiment [4], in [5], in [6], in [9] and in [13]. The result in [15], in [16] and in experiment [17] was inactive.
Turning to `CCOc1cc(NC(C)=O)ccc1C(=O)OC`, the Potency result (in [1]; in experiment [2]; in experiment [7]; in experiment [8]; in the experiment with Aromatase (Homo sapiens); in experiment [10]) was “inactive” throughout. In addition, the Potency result in experiment [11], in experiment [12], in experiment [14] and in [18] was “inactive” throughout. In addition, the molecule was called inactive in experiment [3], in experiment [4], in [5], in experiment [6], in experiment [9] and in experiment [13]. Moreover, the call in [15], in experiment [16] and in experiment [17] was inactive.
Regarding `COCCOCCOCCOCCO`, the Potency result (in experiment [1]; in experiment [2]; in experiment [7]; in experiment [8]; in the experiment with Aromatase (Homo sapiens); in [10]) was “inactive” in each case. For the same molecule, the Potency entry in experiment [11], in experiment [12] and in experiment [18] was “inactive” throughout. The molecule was called inactive in [3], in [4], in [5], in [6], in experiment [9] and in experiment [13]. In addition, the molecule was called inactive in [19], in experiment [15], in experiment [16] and in [17].
For `Oc1cn2c(n1)Nc1ccc(Cl)c(Cl)c1C2`, the Potency result (in [1]; in experiment [2]; in experiment [7]; in experiment [8]; with Aromatase (Homo sapiens); in [10]) was “inactive” in each case. The Potency result in experiment [12] was “inactive”. The molecule was called inactive in experiment [3], in [4], in experiment [5], in experiment [6], in experiment [9] and in experiment [13]. In addition, the result in experiment [19], in experiment [15] and in experiment [16] was inactive. Further, the Potency in [11] was 23.7 µM (active) and inactive.
Consider `CC(CC=O)CCCC(C)(C)O` (centres undefined), for which the Potency result (in [1]; in experiment [2]; in experiment [7]; in [8]; with Aromatase (Homo sapiens); in experiment [10]) was “inactive” throughout. Moreover, the Potency result in experiment [11], in [12], in [14] and in experiment [18] was “inactive” in each case. The molecule was called inactive in [3], in experiment [4], in experiment [5], in [6], in experiment [9] and in experiment [13]. Besides, the result in experiment [19], in [15], in experiment [16] and in experiment [17] was inactive.
As for `O=C(OCc1ccccc1)C(=O)OCc1ccccc1`, the Potency result (in experiment [1]; in experiment [2]; in experiment [7]; in [8]; in the experiment with Aromatase (Homo sapiens); in [10]) was “inactive” each time. Also, the Potency result in [11], in [12] and in experiment [14] was “inactive” in each case. Further, the call in experiment [3], in [4], in [5], in [6], in experiment [9] and in experiment [13] was inactive. In addition, the molecule was classed as inactive in experiment [19], in experiment [15] and in [16].
In the case of `COc1ccc(-c2cc(=O)c3c(O)cc(O[C@@H]4O[C@H](CO[C@@H]5O[C@@H](C)[C@H](O)[C@@H](O)[C@H]5O)[C@@H](O)[C@H](O)[C@H]4O)cc3o2)cc1O`, the Potency result (in experiment [1]; in [2]; in experiment [7]; in experiment [8]; in the experiment with Aromatase (Homo sapiens); in experiment [10]) was “inactive” throughout. Further, the Potency result in [12] is “inactive”. Besides, the call in experiment [3], in experiment [4], in experiment [5], in experiment [6], in [9] and in experiment [13] was inactive. The result in experiment [19], in experiment [15], in experiment [16] and in experiment [17] was inactive. The Potency in experiment [11] was 29.8 µM (active).
